TRb-SRC2 inh: inhibitors of human thyroid hormone receptor beta-SRC2 interaction | Potency, µM (series often up to 106 µM), inactives show at the top dose activity change, negative = inhibition, actives largely listed as inhibitors | TRbeta-SRC2 peptide binding, fluorescence polarization; receptor liganded with 1 µM T3 | P10828 | AID 1469 | actives 0.065% (n = 280,000);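 further: plate controls were bound peptide for no effect and peptide without receptor for full effect; nearly all actives have a fitted effect of over 50% in size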
Target sequence (P10828 whole entry, looked up): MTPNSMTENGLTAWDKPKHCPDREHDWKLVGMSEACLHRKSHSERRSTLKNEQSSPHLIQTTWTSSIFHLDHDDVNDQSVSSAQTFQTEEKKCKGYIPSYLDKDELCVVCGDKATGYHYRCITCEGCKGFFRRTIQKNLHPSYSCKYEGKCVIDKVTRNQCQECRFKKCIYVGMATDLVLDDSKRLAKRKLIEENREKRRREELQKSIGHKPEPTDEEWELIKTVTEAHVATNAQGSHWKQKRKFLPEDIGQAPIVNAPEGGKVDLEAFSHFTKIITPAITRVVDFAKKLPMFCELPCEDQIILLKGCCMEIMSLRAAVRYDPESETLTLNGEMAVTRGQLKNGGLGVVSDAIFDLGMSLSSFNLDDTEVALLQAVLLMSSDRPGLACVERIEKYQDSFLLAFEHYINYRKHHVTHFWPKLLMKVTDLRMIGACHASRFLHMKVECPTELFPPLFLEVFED
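Each compound concentration gave % activity, normalized to unbound and bound Texas Red SRC2 controls, from polarization read after 5 hr ambient incubation with T3-loaded human TRb LBD.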
Tau fibril ThT: blocks human tau fibril formation measured by thioflavin T; actives 2.1% (n = 270,000); recombinant tau K18 P301L, heparin-induced fibrillization, ThT fluorescence; AID 1460; Potency, µM (highest dose often 57.4 µM), for the others: at the top dose activity, negative = inhibition, actives largely listed as inhibitors; P10636; further: nearly all actives have a fitted effect of over 55% in size
Target sequence (P10636 561-689 P618L limits assumed): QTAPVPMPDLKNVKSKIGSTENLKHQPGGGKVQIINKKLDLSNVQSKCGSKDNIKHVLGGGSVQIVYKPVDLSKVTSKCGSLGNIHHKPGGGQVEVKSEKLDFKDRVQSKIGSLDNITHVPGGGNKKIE
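Recombinant human tau K18 fragment […] carrying P301L, 15 uM unlabeled plus 0.24 uM Alexa 594-labeled, was fibrillized with 20 uM heparin in 100 mM sodium acetate pH 7 for 6 hr at 37 C; 30 uM ThT fluorescence read after 1 hr.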
Tau fluor cs: counter-screen for tau fibril formation inhibitors; tau K18 P301L Alexa594 fluorescence, heparin fibrillization; Potency, µM (top dose mostly 57.7 µM), inactives show top-dose activity change, negative = decrease; actives 0.93% (n = 280,000); further: nearly all actives have a fitted effect of over 55% in size
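Human K18 P301L tau (15 uM unlabeled plus 0.24 uM Alexa 594-labeled, final) in 100 mM sodium acetate pH 7 was mixed with compound and 20 uM heparin and incubated 6 hr at 37 C.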
Tau fibril FP: tau fibrillization inhibition (FP); AID 1468; P10636; Potency, µM (highest dose often 57.7 µM), inactives show at the top dose activity, negative = inhibition, hits mostly inhibitors; K18 P301L tau heparin fibrillization, Alexa594 FP, 6 h; actives 0.39% (n = 280,000); further: nearly all actives have a fitted effect of over 55% in size
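Heparin (20 uM) drove fibril formation of recombinant tau K18 P301L, 15 uM unlabeled with 0.24 uM Alexa 594 label, for 6 hr at 37 C in 100 mM sodium acetate pH 7. Fluorescence polarization (555/632 nm) read 1 hr after 30 uM ThT.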
TR SRC2 fluor cs: counter-screen for TRb-SRC2 inhibitors: fluorescence interference | actives 0.29% (n = 280,000) | AID 1479 | Potency, µM (series often up to 106 µM), inactives show top-dose fluorescence change, negative = quenching | TRb/SRC2 Texas Red total fluorescence interference; active means well fitted curve in either direction with a large enough effect; inconclusive means small, poorly fitted or top-dose-only effect
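Human TRβ ligand-binding domain (0.6 uM) and Texas Red SRC2 peptide (20 nM) in Tris buffer with 1 uM T3 and 5% DMSO were incubated with pinned compound for 5 hr at ambient temperature. Total fluorescence was computed as S + 2P (555/632 nm).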
The depositor's hits bear a star; ? = inconclusive; · = not tested or not shown; [ ] = another dose, or the depositor's remark. An excerpt weighted towards active compounds, which were near 3.1% of everything screened. Unless noted, the call rests on the fitted dose curve; in most records, active means well fitted curve in the direction sought with a large enough effect; inconclusive means small, poorly fitted or top-dose-only effect, or another doubt; inactive means no such curve, though single readings can be large; an effect the other way counts as inactive or inconclusive. Unless noted, on the % scale 0 is the no-effect control and ±100 the full control effect; potency means the concentration at half of the fitted maximal effect.

SMILES	TRb-SRC2 inh	Tau fibril ThT	Tau fluor cs	Tau fibril FP	TR SRC2 fluor cs
COc1ccc2nc(N=NC3=C(O)CC(C)(C)CC3=O)sc2c1	4.6%	15.8µM*	-21.8%	3.3%	-4.3%
COc1ccc(S(=O)(=O)Nc2nc3ccccc3nc2Nc2ccc3c(c2)OCO3)cc1	-6.2%	?	?	2.6%	4.0%
COc1ccccc1Nc1nc(C)cs1	7.6%	22.4µM*	?	?	-0.3%
COC(=O)C(=C/C=C/c1ccco1)C(=O)OC	3.0%	?	-14.9%	-8.6%	-4.8%
CCOC(=O)C1=C(C)N=c2s/c(=C\c3cccn3C)c(=O)n2C1c1cccc(OC)c1OC (stereo unspecified)	7.7%	?	-20.9%	-6.6%	1.3%
Cc1cccc(/C=C2\CCC(=C3SCCCS3)C2=O)c1	-10.0%	1.41µM*	-21.8%	-4.9%	-3.7%
COc1ccc(-c2nn(C)c3sc(C(=O)N4CCN(c5cc(Cl)ccc5C)CC4)cc23)cc1OC	-7.0%	-9.8%	-11.7%	5.4%	-0.1%
O=C(COc1ncnc2c1cnn2-c1ccccc1)Nc1ccc(S(=O)(=O)N2CCCCC2)cc1	1.1%	5.2%	?	17.8µM*	1.6%
O=C(O)C/C(=C\c1ccc(N2CCOCC2)c([N+](=O)[O-])c1)c1nc2ccccc2s1	-0.6%	14.1µM*	-13.0%	-2.5%	-4.1%
COCCCn1c(SCc2ccccc2F)nc2c(sc3ccccc32)c1=O	-5.8%	-1.3%	-10.4%	-9.8%	-0.6%
c1coc(C2Nc3cccc4cccc(c34)N2)c1	17.7%	11.2µM*	7.94µM*[quencher]	?	?
CCc1cc(C(=O)Nc2c(C)nn(Cc3ccccc3Cl)c2C)no1	7.1%	-7.3%	-10.0%	0.6%	-3.1%
CC1CCC2C(=O)OC(COc3ccc(C(C)(C)C)cc3)CN2C1c1ccc(Br)cc1 (stereo unspecified)	0.2%[11.2 µM]	-10.3%[11.5 µM]	-14.8%[11.6 µM]	2.5%[11.6 µM]	-1.3%[11.2 µM]
Cc1ccccc1NC(=O)c1ccc(Cl)c(S(=O)(=O)N2CCCCCC2)c1	?	-3.4%	-15.2%	-2.7%	0.794µM*[quencher]
COc1ccc(OC)c(CNC(=O)c2cc(=O)[nH]c3ccc(S(=O)(=O)N4CCCCC4C)cc23)c1 (stereo unspecified)	2.3%	-1.6%	-28.8%	-3.0%	-4.2%
COc1ccc(C(=O)Nc2ccc3nc(N4CCCCC4)cc(C)c3c2)c(OC)c1	11.3%	?	?	7.4%	1.1%
Cc1ccc(C(=O)Nc2cccc([N+](=O)[O-])c2)cc1S(=O)(=O)Nc1ccc(C(=O)O)cc1	3.4%	-16.0%	-18.1%	-1.0%	-1.7%
CCOC(=O)c1c(NC(=O)c2ccccc2Br)sc2c1CCc1ccccc1-2	-13.6%	28.2µM*	-27.6%	?	0.5%
CCOC(=O)c1cn(CC)c2ccc(S(=O)(=O)N3CCC(C)CC3)cc2c1=O	-4.1%	6.2%	-9.3%	-2.9%	-2.3%
CCOC(=O)CC1=CC(C)(CC(=O)OCC)C(C#N)(C#N)C(N)=C1C#N (stereo unspecified)	11.0%	28.2µM*	-25.8%	?	-1.8%
CSc1nc2cc(Oc3cccc(Cl)c3Cl)c(Cl)cc2[nH]1	1.4%	?	?	12.6µM*	2.7%
CC(C)c1ccc2[nH]c(O)c(N=NC(=S)NCCc3ccccc3)c2c1	-0.7%	?	?	-14.8%	0.6%
O=C1c2ccccc2C(=O)c2c(NCc3cccnc3)cccc21	·	?	-23.5%	1.2%	·
CCCOc1ccc(Oc2nc(NCC(C)C)nc(N3CCOCC3)n2)nn1	-2.1%	8.9%	7.3%	-3.6%	0.6%
CN1C(=CC=C2C=C(I)C(=O)C(I)=C2)C(C)(C)c2ccccc21	?	2.24µM*	0.708µM*[fluorescent]	?	?
SMILES	TRb-SRC2 inh	Tau fibril ThT	Tau fluor cs	Tau fibril FP	TR SRC2 fluor cs
Cc1cccc2cc3c(N)c(C#N)sc3nc12	-5.3%	12.6µM*	?	?	-3.5%
CC(=O)c1cc(-c2ccccc2)[nH]c1N1CCOCC1	0.5%	31.6µM*	-27.7%	?	2.7%
COc1ccc(-c2[nH]c(-c3ccc(F)cc3)nc2SCC(=O)Nc2ccc(OC)c(OC)c2)cc1	7.2%	?	14.1µM*[quencher]	14.2%	-2.7%
COc1ccccc1N1CCN(S(=O)(=O)c2c(C)sc3ncn(CC(=O)Nc4ccc(C)cc4Br)c(=O)c23)CC1	12.2%	-4.3%	-12.1%	-5.7%	-2.5%
Cc1cc2cc3c(cc2nc1SCc1ccccn1)OCCO3	0.6%	-10.2%	-6.8%	-2.1%	0.5%
COc1ccc(C2=NN(S(C)(=O)=O)C(c3cn(-c4ccccc4)nc3-c3cccs3)C2)cc1 (stereo unspecified)	3.7%	8.1%	?	20µM*	-1.9%
Nc1[nH]c(=O)[nH]c(=O)c1N=Nc1cccc(Cl)c1	2.4%	7.4%	0.3%	0.5%	-5.1%
Cc1cc(O)c(C(C)C)cc1N=Nc1ccccc1C(=O)O	4.0%	6.31µM*	-23.3%	-2.4%	-7.7%
CC(C)N1CC=C2C(C#N)=C(N)C(C#N)(C#N)C(c3ccccc3)C2C1 (stereo unspecified)	-9.6%	?	-18.3%	?	5.2%
CN1CCc2c(sc3c2C(=O)NC(c2ccc(OC(=O)c4ccc(C(C)(C)C)cc4)cc2)N3)C1 (stereo unspecified)	-3.5%	?	-18.6%	-9.1%	12.9%
Oc1csc(Cc2nc(-c3ccc4ccccc4c3)cs2)n1	1.3%	3.55µM*	12.6µM*[quencher]	3.7%	-3.6%
Oc1ccc2ccccc2c1C=Nc1ccc(N2CCOCC2)cc1	-18.2%	5.01µM*	?	-8.6%	-3.2%

High-throughput results deposited in PubChem BioAssay by National Center for Advancing Translational Sciences (NCATS).
